Epigenetic reg – Quantitative High-Throughput Screen for Regulators of Epigenetic Control | murine LDR cells, GFP reporter derepression, 30 h | 280,000 tested, 0.2% active | Potency, µM (series often up to 53.9 µM), for the others: at the highest dose GFP activation, actives largely listed as activators; further: potency means the concentration at half of the fitted maximal effect; % of control where 0% means no effect; nearly all actives have a fitted effect of over 60% in size
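Readout is the number of GFP-expressing murine LDR cells, counted by cytometry following washing. Cells were treated with compound for 30 h at 37 C; the stably integrated CMV-GFP locus is normally silent.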
IMPase Li cell – qHTS Assay for Identifying the Cell-Membrane Permeable IMPase Inhibitors: Potentiation with Lithium | CHO-M1 cells, IP1 TR-FRET (IP-One), carbachol + lithium | Potency, µM (highest dose often 59.4 µM), for inactives: at the top dose activity, negative = IMPase inhibition, hits mostly inhibitors | 210,000 tested, 0.35% active;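 further: IP1 builds up when IMPase is blocked and the TR-FRET signal falls; potency means the concentration at half of the fitted maximal effect; plate controls were basal vehicle for no effect and high inhibitor control for full effect; nearly all actives have a fitted effect of over 50% in size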
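Concentration–response in CHO-M1 cells, lithium-potentiated; 30 min at 37C. IP1 detected by competitive TR-FRET after 10 min lysis at RT. Hill-fitted AC50.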
JMJD2E inh – qHTS Assay for Inhibitors of Human Jumonji Domain Containing 2E (JMJD2E) | JMJD2E catalytic domain, FDH-coupled NADH fluorescence (FDH is formaldehyde dehydrogenase) | AID 2147, 2009 | Potency, µM (highest dose often 57.1 µM), for inactives: at the top dose activity change, negative = inhibition, usual class: inhibitors | Lysine-specific demethylase 4E (Homo sapiens), B2RXH2 | 230,000 tested, 1.6% active; active means well fitted inhibition curve with a large enough effect, not every such curve was filed as active; inconclusive means small, poorly fitted or top-dose-only effect, or another doubt; inactive means no such curve, though single readings can be large or run the other way;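 further: potency means the concentration at half of the fitted maximal effect; 0% = wells with enzyme and -100% = buffer wells without enzyme; nearly all actives have a fitted effect of over 50% in size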
Target sequence (B2RXH2 1-337 limits assumed): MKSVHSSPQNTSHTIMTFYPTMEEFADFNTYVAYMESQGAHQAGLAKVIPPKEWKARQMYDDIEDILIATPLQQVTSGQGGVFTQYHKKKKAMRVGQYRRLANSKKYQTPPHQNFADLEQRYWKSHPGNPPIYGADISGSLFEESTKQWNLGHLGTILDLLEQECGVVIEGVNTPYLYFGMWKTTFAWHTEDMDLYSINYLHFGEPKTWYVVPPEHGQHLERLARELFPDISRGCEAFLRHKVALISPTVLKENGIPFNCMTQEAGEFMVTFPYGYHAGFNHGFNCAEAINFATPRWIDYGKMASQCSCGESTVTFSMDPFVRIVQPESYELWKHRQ
GCN5L2 inh – qHTS Assay for Inhibitors of GCN5L2. Histone acetyltransferase KAT2A (Homo sapiens), Q92830. GCN5L2 HAT assay, ThioGlo1 CoA-SH fluorescence. Potency, µM (titrated, usually from 58.9 µM), for the others: at the highest dose activity change, negative = inhibition, hits mostly inhibitors. 390,000 tested, 0.21% active; further: potency means the concentration at half of the fitted maximal effect; on the % scale 0 is the no-effect control and ±100 the full control effect
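qHTS, 1536-well. 20nM enzyme, pH 7.5 HEPES/EDTA/Tween-20 buffer; 15 min compound preinc., RT. Start: 75uM H3(1-25), 70uM AcCoA, 50uM ThioGlo1. Read Ex340/Em540 at t=0 (autofluorescence flag) and t=20 min.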
Sfp inh – qHTS Assay for Inhibitors of Bacillus subtilis Sfp phosphopantetheinyl transferase (PPTase); Potency, µM, for the others: largest response in the series, negative = inhibition, actives largely listed as inhibitors; Biochemical Sfp PPTase activity, qHTS; 310,000 tested, 3.5% active; AID 1490, 2009; 4'-phosphopantetheinyl transferase ffp (Bacillus subtilis), Q9F4F7;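 further: the enzyme is Sfp with the accession as filed and its product quenches rhodamine fluorescence; potency means the concentration at half of the fitted maximal effect; 0% = enzyme reaction without inhibitor and -100% = no enzyme wells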
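Buffer: 50 mM Hepes-Na pH 7.6, 10 mM MgCl2, 0.01% Nonidet P-40, 0.01% BSA. Enzyme 15 nM, pre-exposed to compound 15 min; substrates then added and fluorescence change tracked over 30 min.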
NPSR antagonist – qHTS Assay for Antagonists of the Neuropeptide S Receptor: cAMP Signal Transduction; CHO-NPSR cells, cAMP TR-FRET, antagonist mode; Potency, µM (doses to about 38.3 µM), inactives show at the highest dose activity change, negative = inhibition, hits mostly inhibitors; AID 1461, 2008; 220,000 tested, 1% active; further: potency means the concentration at half of the fitted maximal effect; on the % scale 0 is the no-effect control and ±100 the full control effect; nearly all actives have a fitted effect of over 50% in size
Sfp inh conf – Confirmation qHTS Assay for Inhibitors of Bacillus subtilis Sfp phosphopantetheinyl transferase (PPTase); shares compounds with Sfp inh; Sfp PPTase enzymatic assay, qHTS titration; Potency, µM (series often up to 114 µM), inactives show at the top dose activity change, negative = inhibition, actives largely listed as inhibitors; 380 tested, 79% active;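 further: potency means the concentration at half of the fitted maximal effect; plate controls were uninhibited Sfp reaction for no effect and no enzyme control for full effect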
Target sequence (Q9F4F7 whole entry, looked up): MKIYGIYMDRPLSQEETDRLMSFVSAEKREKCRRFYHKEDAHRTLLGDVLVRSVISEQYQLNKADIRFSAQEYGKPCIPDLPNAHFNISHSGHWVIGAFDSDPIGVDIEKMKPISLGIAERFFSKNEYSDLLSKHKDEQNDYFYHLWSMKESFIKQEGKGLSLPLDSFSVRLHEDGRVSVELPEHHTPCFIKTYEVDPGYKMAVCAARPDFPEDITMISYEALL
Sfp PPTase gel – Gel-Based Assay for Inhibitors of Bacillus subtilis Sfp phosphopantetheinyl transferase (PPTase); 210 tested, 20% active; shares compounds with Sfp inh; Potency, µM, most hits filed as inhibitors; purified Sfp, gel-based phosphopantetheinylation read-out;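 active means potency below 100 µM; inconclusive means dose-dependent response but potency above 100 µM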;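 further: band intensities scaled against SCH202676 control wells before curve fitting; potency is an IC50 for inhibitors of Sfp transfer activity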
* marks the source's active call; other numbers are inactive results; i = inactive; ? = inconclusive; . = no result given; [ ] = remark or other dose. Shown are actives, neighbours in structure and some others; about 3.6% of the full set was active somewhere. Unless noted, the call rests on the fitted dose curve; in most records, active means well fitted curve in the direction sought with a large enough effect; inconclusive means small, poorly fitted or top-dose-only effect, or another doubt; inactive means no such curve, though single readings can be large; an effect the other way counts as inactive or inconclusive.

SMILES | Epigenetic reg | IMPase Li cell | JMJD2E inh | GCN5L2 inh | Sfp inh | NPSR antagonist | Sfp inh conf | Sfp PPTase gel
CC/C(O)=C(/C#N)c1nnc2n1CCCCC2 | -2% | 2% | -19% | -4% | 14µM* | -4%[46.1 µM] | 3% | i
Clc1ccc(C[n+]2csc3ccccc32)cc1 | 7% | -3% | ? | -2% | 4µM* | -20% | 8.3µM* | 2.1µM*
COc1ccc(-c2c(-c3cc(OC)cc(OC)c3)sc3ccc(OC)cc23)cc1 | . | . | . | -4% | . | . | . | .
Nn1c(=O)c2ccccc2n2c(SCc3ccc(C(F)(F)F)cc3)nnc12 | 0% | 14%[38.3 µM] | -1% | -2% | 45µM* | -15%[46.1 µM] | ? | i
O=c1cc(-c2ccccc2)oc2cc(OCc3ccccc3)cc(O)c12 | -2% | 4% | -18% | 0% | 1% | -22% | . | .
Cc1ccc(NC(=S)c2nc3ccccc3[nH]2)c(C)c1 | 1% | 10% | ? | -9% | -1% | -11% | . | .
CCOc1ccc(C(=S)NC2CCCCC2)cc1 | 1% | 21%[38.3 µM] | 5% | -6% | 6% | -20%[46.1 µM] | . | .
CC(C)(C)OC(=O)NC(Cc1ccccc1)C(O)c1ccco1 (centres undefined) | . | . | . | . | 2% | . | . | .
CCC(=O)[C@]12O[C@@]3(C4C(=O)OCCC41)N(Cc1ccccc1)C(C)=C(C(=O)OC)C(c1ccccc1)N3C2=O (some centres undefined) | 5%[10.1 µM] | . | . | . | 9% | . | . | .
O=[N+]([O-])c1cc(C(F)(F)F)ccc1N1CCN(CCO)CC1 | 5% | -4% | -8% | -1% | 21% | 9% | . | .
Cc1cc(C)c2c(N)c(S(=O)(=O)Cc3ccccc3)sc2n1 | -3% | -4%[38.3 µM] | ? | 0% | 3% | 0%[46.1 µM] | . | .
O=C1C2C3C=CC(C2C(=O)N1CN1CCOCC1)C1C2C(=O)N(CN4CCOCC4)C(=O)C2C31 (centres undefined) | . | -4% | . | . | . | . | . | .
O=C(Nc1ccc2nc(SCC(=O)N3CCc4ccccc43)sc2c1)c1ccc(F)cc1 | 8% | . | . | -5% | . | . | . | .
COC(=O)c1c(NC(=O)COC(=O)c2ccc(Cl)cc2[N+](=O)[O-])sc2c1CCCCC2 | 2% | 2% | -9% | 28µM* | 10µM* | -36% | ? | .
O=C(NCCCn1ccnc1)c1nn2c(C(F)(F)F)cc(-c3ccc(Br)cc3)nc2c1Cl | -7% | 6% | -1% | 2% | 1.1µM* | -33% | ? | .
CCOC(=O)c1ccc(NC(=S)N2CCN(CCN=CC3=C(O)CC(C)(C)CC3=O)CC2)cc1 | -1% | 5% | -10% | -2% | 11µM* | 7% | 18% | ?
COC(=O)[C@H](COC(C)(C)C)NC(=O)O[C@H]1C(=O)c2cc(OC)ccc2O[C@@H]1c1ccc(OC)c(Br)c1 | 0% | 11% | ? | . | 19% | . | . | .
Clc1cc(Cl)c2nc(N3CCCCC3)sc2c1 | -1% | -2%[38.3 µM] | -7% | ? | 10µM* | -3%[46.1 µM] | 47µM* | .
COc1ccc2[nH]c(S(=O)Cc3ncc(C)c(OC)c3C)nc2n1 (centres undefined) | . | . | . | ? | 45µM* | . | 19µM* | .
CC(=O)c1ccc(OC(=O)CCc2nc3ccccc3s2)cc1 | ? | 0% | -10% | 11% | 16µM* | 4% | 33µM* | ?
Cc1ccn2c(Nc3ccc4c(c3)OCO4)c(-c3ccccn3)nc2c1 | 1% | -5% | 0% | 17% | 2.8µM* | -30%[46.1 µM] | ? | i
CC(C)(C)c1ccc(OCCC(=O)NCCc2ccc(S(N)(=O)=O)cc2)cc1 | . | . | . | -3% | 20µM* | . | 12% | .
N#CC(=NCCO)C1=C(O)c2ccccc2C1=O | . | 11% | . | . | . | . | . | .
O=C(CC(Nc1ccccc1Cl)C(=O)O)c1ccccc1 (centres undefined) | -1% | 2% | -24% | 14% | 4µM* | -8% | 13µM* | ?
O=C(CN1C(=O)CC(c2ccco2)Sc2ccccc21)NCC1CCCO1 (centres undefined) | 0% | -6%[38.3 µM] | -18% | -4% | 11µM* | 5%[46.1 µM] | 7.4µM* | .
SMILES | Epigenetic reg | IMPase Li cell | JMJD2E inh | GCN5L2 inh | Sfp inh | NPSR antagonist | Sfp inh conf | Sfp PPTase gel
CC(CSC(=O)c1ccccc1)C(=O)N1C[C@@H](Sc2ccccc2)C[C@H]1C(=O)O (some centres undefined) | . | . | . | 0% | 20% | . | . | .
CC1CN(CCOc2ccc(Cl)c(Cl)c2)CC(C)O1 (centres undefined) | . | . | . | -13% | -28% | . | . | .
CCOC(=O)c1cc(-c2ccco2)nc2c1c(C)nn2CCC#N | 0% | 33%[38.3 µM] | ? | -12% | 28µM* | -15%[46.1 µM] | 47µM* | i
COc1cccc(CNc2ccc(N3CCC(C)CC3)cc2)c1OC | -2% | 7% | 13µM* | -2% | 10µM* | -8%[46.1 µM] | ? | i
COc1ccccc1N1CCN(C(=O)/C=C/c2ccco2)CC1 | 0% | 3% | -3% | -9% | -76% | -2% | . | .
CCC(CO)[n+]1c(C)cc(/C=C2\Sc3ccccc3N2Cc2ccccc2)cc1C (centres undefined) | ? | 14% | -11% | -2% | 35µM* | -47% | 53µM* | ?
CCCC1CC(C)(/C(C)=N\NC(N)=S)OC1=O (centres undefined) | 2% | 0% | -3% | -2% | -26% | 6% | . | .
CNC(=O)NC(=S)NC(=O)c1ccccc1Cl | 1% | 6% | 4% | -2% | -26% | -2% | . | .
O=Cc1ccc(O)cc1O | . | . | . | -11% | 9% | . | . | .
O=C(O)[C@@H]1CCCN1Cc1ccc2c(c1)OCO2 | . | 8% | . | . | . | . | . | .
COc1cccc(C2=Nn3c(nnc3-c3cc(OC)cc(OC)c3)SC2)c1 | . | . | . | . | -24% | . | . | .
Cc1c(Cl)cccc1NC(CC(=O)c1ccccc1)C(=O)O (centres undefined) | 0% | -4% | -7% | -13% | 7.9µM* | -15% | 11µM* | i

Bioassay records from PubChem BioAssay.
